Records with an inconclusive call do not appear. Calls of active or inactive are those of the source. Rule for the calls, unless noted: active = hit-call score of the fitted dose curve at least 0.9, where 1 is the maximum; inactive = score below 0.9.
Experiments:
[1] = CCTE_Mundy_HCI_Cortical_NOG_NeuriteLength: CCTE's Neurite Outgrowth Assay in rat cortical cells for Neurite Length, Mundy Lab (AID 2284213)
Procedure, shortened: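 Neurite length was read by high-content imaging of βIII-tubulin-labelled neurites in rat primary cortical cultures. Activity was fitted relative to DMSO.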

[2] = CCTE_Mundy_HCI_Cortical_Synap_Neur_Matur_NeuriteSpotCountPerNeuron: CCTE's Synaptogenesis and Neurite Maturation Assay in rat cortical cells for Neurite Spot Count per Neuron Count, Mundy Lab (AID 2284215)
Procedure, shortened: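 Read-out: neurite-associated synaptophysin puncta per neuron, imaged by high-content analysis after MAP2, synaptophysin and Hoechst staining. Rat primary cortical cultures, dosed DIV 7 through DIV 12; DMSO served as baseline.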

[3] = CCTE_Mundy_HCI_Cortical_Synap_Neur_Matur_NeuriteCount: CCTE's Synaptogenesis and Neurite Maturation Assay in rat cortical cells for Neurite Count, Mundy Lab (AID 2284222);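 note: exposure from day 7 to day 12 in vitro with readout at day 12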
Procedure, shortened: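 Rat primary cortical cells; AraC added at DIV 5, chemicals dosed with media change at DIV 7 through DIV 12. MAP2/synaptophysin/Hoechst immunostaining, high-content imaging of neurite number; fitted relative to DMSO.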

[4] = CCTE_Mundy_HCI_Cortical_Synap_Neur_Matur_CellBodySpotCount: CCTE's Synaptogenesis and Neurite Maturation Assay in rat cortical cells for Cell Body Spot Count, Mundy Lab (AID 2284223)
Procedure, shortened: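 Read-out: cell body-associated synaptophysin puncta per neuron, imaged after MAP2, synaptophysin and Hoechst staining. Rat cortical cells, AraC DIV 5, chemical dosing DIV 7, fixation DIV 12. Activity fitted in positive direction relative to DMSO baseline.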

[5] = CCTE_Mundy_HCI_hNP1_Pro_ResponderAvgInten: CCTE's Proliferation Assay in human neuroprogenitor cells, Mundy Lab (AID 2284224; active = hit-call score of the fitted dose curve at least 0.9, where 1 is the maximum)
Procedure, shortened: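 Proliferation was scored as BrdU labelling intensity in human neural progenitors derived from WA09 embryonic cells, measured 26.25 hours after chemical dosing. Activity was fitted relative to DMSO.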

[6] = UKN2_HCS_IMR90_cell_viability: Viability Assessment in the University of Konstanz (UKN) Leist Lab Neural Crest Cell Migration Assay in human induced IMR90 Pluripotent Stem Cells (UKN2) (AID 2284233);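 note: viability of neural crest cells differentiated from IMR90 iPSC measured by calcein-AM fluorescence imaging; cells exposed to compound for 24 h after a 24 h migration phase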
Procedure, shortened: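 Human IMR90-derived neural crest cells were allowed to migrate for 24 h into a cell-free zone, then exposed to test chemicals for 24 h. Calcein-AM and Hoechst staining with high-content imaging gave viability, analysed against DMSO baseline.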

[7] = CCTE_Mundy_HCI_Cortical_NOG_NeuronCount: CCTE's Neurite Outgrowth Assay in rat cortical cells for Neuron Count, Mundy Lab (AID 2284236; active = hit-call score of the fitted dose curve at least 0.9, where 1 is the maximum;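 note: neurons counted by imaging betaIII-tubulin and Hoechst stained cortical cells; cells exposed to compound for about 48 hours before fixation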)
Procedure, shortened: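 Read-out: neuron number by high-content imaging of betaIII-tubulin (Alexa Fluor-488) and Hoechst-labelled rat primary cortical cells.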

[8] = CCTE_Mundy_HCI_Cortical_NOG_BPCount: CCTE's Neurite Outgrowth Assay in rat cortical cells for Branch Point Count, Mundy Lab (AID 2284237)
Procedure, shortened: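 Measured 50.33 h after dosing, this morphology endpoint uses rat primary cortical cultures labelled for betaIII-tubulin. Branch points are quantified by high-content imaging, with DMSO as negative control and baseline.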

[9] = CCTE_Mundy_HCI_hNP1_Casp3_7: CCTE's Caspase-Glo 3/7 Assay in human neuroprogenitor cells for Apoptosis, Mundy Lab (AID 2284240)
Procedure, shortened: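 Apoptosis is scored by activated caspase-3/7 luminescence in WA09-derived neural progenitor cells, measured 26.5 h after chemical dosing. Values represent gain of signal relative to DMSO vehicle.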

[10] = CCTE_Mundy_HCI_hNP1_CellTiter: CCTE's Cell Titer-Glo 2 Assay in human neuroprogenitor cells for Viability, Mundy Lab (AID 2284241; active = hit-call score of the fitted dose curve at least 0.9, where 1 is the maximum)
Procedure, shortened: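 Human neural progenitor cells (hNP1, WA09-derived) were plated on poly-L-ornithine/laminin and grown 40 to 44 hours at 37 °C, 5% CO2 before chemical addition. Twenty-four hours later, ATP was measured by CellTiter-Glo luminescence; loss of signal versus DMSO indicates reduced viability.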

[11] = CCTE_Mundy_HCI_Cortical_Synap_Neur_Matur_NeuronCount: CCTE's Synaptogenesis and Neurite Maturation Assay in rat cortical cells for Neuron Count, Mundy Lab (AID 2284242; active = hit-call score of the fitted dose curve at least 0.9, where 1 is the maximum)
Procedure, shortened: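 Neuron number was scored by automated high-content imaging of Hoechst- and MAP2-labelled rat primary cortical cells. Glial growth was arrested with AraC at DIV 5, compounds were applied from DIV 7, and cultures ended at DIV 12.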

[12] = IUF_NPC2c_oligodendrocyte_migration_120hr: Leibniz Research Institute for Environmental Medicine (IUF) 120-hour Neural Progenitor Cell Migration Assay for Oligodendrocyte Migration (NPC2c) (AID 2284297);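 note: O4-positive oligodendrocyte migration distance divided by radial glia migration distance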
Procedure, shortened: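 hNPC spheres (GW 16-19 cortex), PDL/laminin, DMEM/F12 3:1 + 1% N2, 37C. Dosing day 0–5, half feed day 3, DMSO ≤0.1%. Fixed 120 h; O4 ICC + Hoechst, HCI. Readout: mean oligodendrocyte distance from sphere edge / radial glia distance.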

[13] = IUF_NPC2a_radial_glia_migration_72hr: Leibniz Research Institute for Environmental Medicine (IUF) 72-hour Neural Progenitor Cell Migration Assay for Radial Glia Migration (NPC2a) (AID 2284299)
Procedure, shortened: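 Primary hNPC spheres, fetal brain GW 16-19, on PDL/laminin; DMEM/F12 3:1 + 1% N2. Compound dosed day 0, 7 conc. + SC, half-medium refresh day 3. 72 h brightfield, migration distance core-to-front (um), 4 directions averaged.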

[14] = IUF_NPC2b_neuronal_migration_120hr: Leibniz Research Institute for Environmental Medicine (IUF) 120-hour Neural Progenitor Cell Migration Assay for Neuron Migration (NPC2b) (AID 2284300)
Procedure, shortened: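 hNPC spheres, PDL/laminin, DMEM:F12 3:1 + 1% N2, 37C/5% CO2; 7 concentrations + solvent control (DMSO ≤0.1%), 5 d exposure, half-feed day 3. Fix 120 h, TUBB3 ICC, HCI: mean neuron migration distance ÷ glia distance.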

[15] = IUF_NPC3_neuronal_differentiation_120hr: Leibniz Research Institute for Environmental Medicine (IUF) 120-hour Neuronal Differentiation Assay (NPC3) (AID 2284301)
Procedure, shortened: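 Single 0.3 mm neurospheres from human fetal cortex were plated in differentiation medium containing test compound. Medium was half-replaced on day 3. After 120 h cells were fixed, immunostained and imaged, and neuronal fraction was scored against DMSO control.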

[16] = IUF_NPC4_neurite_area_120hr: Leibniz Research Institute for Environmental Medicine (IUF) 120-hour Neuronal Morphology Assay for Neurite Area (NPC4) (AID 2284305; active = hit-call score of the fitted dose curve at least 0.9, where 1 is the maximum)
Procedure, shortened: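 Neurite area is read out as the mean pixel area, excluding nuclei, of skeletonized TUBB3-positive neurons imaged after 120 h. Primary human neural progenitor spheres differentiated on poly-D-lysine/laminin with compound present from day 0. Activity was referenced to DMSO controls.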

[17] = IUF_NPC2-5_cytotoxicity_72hr: Cytotoxicity Assessment at 72 hours in the Leibniz Research Institute for Environmental Medicine (IUF) Neural Progenitor Cell Migration and Differentiation Assay for Cytotoxicity (NPC2-5) (AID 2284306; active = hit-call score of the fitted dose curve at least 0.9, where 1 is the maximum;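 note: LDH release into supernatant measured by resorufin fluorescence marking membrane damage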)
Procedure, shortened: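 Membrane integrity loss was scored from fluorescence (RFU) of resorufin generated by LDH in culture supernatant, 72 h after dosing. Differentiating human progenitor spheres received seven serial compound concentrations alongside a solvent control.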

[18] = IUF_NPC2-5_cytotoxicity_120hr: Cytotoxicity Assessment at 120 hours in the Leibniz Research Institute for Environmental Medicine (IUF) Neural Progenitor Cell Migration and Differentiation Assay (NPC2-5) (AID 2284307; active = hit-call score of the fitted dose curve at least 0.9, where 1 is the maximum)
Procedure, shortened: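 hNPC spheres on PDL/laminin, N2 medium, 37C; 7 concs + solvent control, DMSO ≤0.1%; 5-day exposure, half medium changed day 3. LDH in supernatant at 120 h, resazurin→resorufin fluorescence, gain-of-signal.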

[19] = IUF_NPC2-5_cell_number_120hr: Cell Number Assessment at 120 hours in the Leibniz Research Institute for Environmental Medicine (IUF) Neural Progenitor Cell Migration and Differentiation Assay (NPC2-5) (AID 2284308);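 note: count of Hoechst-stained nuclei in migration zone around plated human neural progenitor spheres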
Procedure, shortened: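 Hoechst-stained nuclei within the migration area were counted by automated high content imaging after 120 h. Single hNPC spheres differentiated on poly-D-lysine/laminin in DMEM/F12 (3:1) with 1% N2, compound present throughout, DMSO ≤0.1%.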

[20] = IUF_NPC2-5_viability_120hr: Viability Assessment at 120 hours in the Leibniz Research Institute for Environmental Medicine (IUF) Neural Progenitor Cell Migration and Differentiation Assay (NPC2-5) (AID 2284312)
Procedure, shortened: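 Alamar blue resorufin fluorescence read after 5 days of differentiation, with compound present from day 0 and replenished at day 3. Primary hNPC spheres on laminin-coated plates, 37C; seven concentrations plus solvent control, fitted against DMSO.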

[21] = IUF_NPC1_cytotoxicity_72hr: Cytotoxicity Assessment at 72 hours in the Leibniz Research Institute for Environmental Medicine (IUF) Neural Progenitor Cell Proliferation Assay (NPC1) (AID 2284332; active = hit-call score of the fitted dose curve at least 0.9, where 1 is the maximum;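 note: rising LDH signal means more cytotoxicity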)
Procedure, shortened: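 Spheres of primary human neural progenitors are plated one per well on day 0 in growth-factor medium and dosed at once. After three days at 37C, supernatant LDH is measured fluorimetrically via resazurin reduction.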

[22] = CCTE_Mundy_HCI_iCellGluta_NOG_NeuronCount: CCTE's Neurite Outgrowth Assay in iCellGluta cells for Neuron Count, Mundy Lab (AID 2284340; active = hit-call score of the fitted dose curve at least 0.9, where 1 is the maximum;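 note: cells fixed about 48 h after compound addition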)
Procedure, shortened: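 Neuron count read by automated high-content imaging of Hoechst 33342 and betaIII-tubulin/Alexa Fluor-488 labelling in human iPSC glutamatergic neurons. Activity fitted relative to DMSO.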

[23] = CCTE_Mundy_HCI_iCellGluta_NOG_NeuriteCount: CCTE's Neurite Outgrowth Assay in iCellGluta cells for Neurite Count, Mundy Lab (AID 2284342; active = hit-call score of the fitted dose curve at least 0.9, where 1 is the maximum;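 note: chemical exposure about 48 hours starting 2 hours after plating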)

Measured: outcome

CC(C)O
inactive: all assays above

From PubChem BioAssay (EPA / NIEHS)
